TbREL1 inh – TbREL1 inhibition, primary screen | P86926 | 89,000 compounds, 0.49% hits | AID 1117264 | TbREL1 RNA ligation, FRET fluorescence | inhibition, % at 9.66 µM;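 active = inhibition above the mean inhibition across all screened compounds plus 3 SD, cut at about 11% in these data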;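 also: 0% = plate median of test wells and 100% = NSC42067 control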
Target sequence (P86926 whole entry, looked up): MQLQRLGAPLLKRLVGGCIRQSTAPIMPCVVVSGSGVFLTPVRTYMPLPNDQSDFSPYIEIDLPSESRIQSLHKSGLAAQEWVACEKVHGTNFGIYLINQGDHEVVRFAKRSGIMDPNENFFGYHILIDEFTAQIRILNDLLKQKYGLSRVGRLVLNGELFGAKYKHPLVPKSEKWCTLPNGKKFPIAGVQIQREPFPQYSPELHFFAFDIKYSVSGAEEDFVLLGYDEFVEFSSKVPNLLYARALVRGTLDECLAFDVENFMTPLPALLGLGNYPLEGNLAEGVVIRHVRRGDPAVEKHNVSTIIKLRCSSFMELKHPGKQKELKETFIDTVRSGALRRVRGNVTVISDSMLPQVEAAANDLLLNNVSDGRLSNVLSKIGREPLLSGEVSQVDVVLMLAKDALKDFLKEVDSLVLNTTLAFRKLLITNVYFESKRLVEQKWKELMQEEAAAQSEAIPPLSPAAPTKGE
TbREL1 confirm – TbREL1 inhibition, confirmation; shares compounds with TbREL1 inh; TbREL1 RNA ligation, FRET fluorescence; inhibition, % at 9.66 µM; 390 compounds, 37% hits; AID 1117282;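 active = mean inhibition across replicates above a set limit taken from the earlier primary screen, cut at about 11% in these data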;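 also: 0% = REL1 with substrate and DMSO and 100% = REL1 plus control inhibitor NSC42067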
* = called active by the depositor. Only a selection was taken, and hits are over-represented in it overall.

Results for CC(C)CNC(=O)COC(=O)c1c2c(nc3ccccc13)/C(=C\c1cccs1)CC2 ?
TbREL1 inh: -4

Results for Nn1c(SCC(=O)Nc2nccs2)nnc1-c1cc(-c2ccccc2)n[nH]1 ?
TbREL1 inh: -1

What do the screens show for `COc1ccc(Cn2ccc3ccc(-c4ccc5ccn(C(=O)C6CCC6)c5c4)cc32)cc1`?
TbREL1 inh: -4

How did Clc1ccc(OCCOc2ccc(Br)nc2Br)c(Cl)c1 do in these assays?
TbREL1 inh: -1

What do the screens show for `O=C(c1cccnc1)N1CCN(C(=O)c2ccco2)CC1`?
TbREL1 inh: 2

Results for CCCC1CCC2(CC1)CCC2OC(=O)Nc1cccc(C(F)(F)F)c1 (stereo unspecified) ?
TbREL1 inh: 12*; TbREL1 confirm: 8

Results for O=c1c2cc3cc(Cl)ccc3nc2ncn1CCc1ccc(O)cc1 ?
TbREL1 inh: 0

What do the screens show for `Cc1cc(C)n2c(SCCN3C(=O)c4ccccc4C3=O)nnc2n1`?
TbREL1 inh: 0

How did COCCCNC(=O)C1CCN(S(=O)(=O)c2ccc3[nH]c(=O)oc3c2)CC1 do in these assays?
TbREL1 inh: 19*; TbREL1 confirm: 24*

Results for O=C1c2ccccc2C(=O)N1CCOc1ccccc1 ?
TbREL1 inh: 0

How did Cc1ccsc1-c1nc(C(N)=O)c2[nH]c(=O)n(-c3ccc(Cl)cc3)c2n1 do in these assays?
TbREL1 inh: 27*; TbREL1 confirm: 0

What do the screens show for `Cc1ccc(-c2nnc3n2N=C(c2ccc(-c4ccccc4)cc2)CS3)cc1`?
TbREL1 inh: 27*; TbREL1 confirm: 3

Results for O=C(CN1C(=O)c2ccccc2C1=O)Nc1cccc2cccnc12 ?
TbREL1 inh: -4

How did COc1ccc(-c2ccc(C(=O)NCc3ccc(C(F)(F)F)cc3)c3occc23)c(C)c1 do in these assays?
TbREL1 inh: 3

Results for FC(F)(F)c1ccccc1Cn1ccc2ccc(-c3ccc4ccn(Cc5ccccc5C(F)(F)F)c4c3)cc21 ?
TbREL1 inh: 1

Results for CCCCCCCN1C(Nc2ccccc2)=NC[C@@H]1CC(C)C ?
TbREL1 inh: 12*; TbREL1 confirm: 20*

How did CC(=O)NCCOc1cccc2ccccc12 do in these assays?
TbREL1 inh: 4

Results for CCCCCCCCN1C(=O)[C@@H](CC(=O)NCCc2ccccc2OC)C[C@@]2(C(=O)OC)C1=C[C@H](C(C)C)O[C@@H]2C1CC1 ?
TbREL1 inh: 4

How did O=C(Nc1ccc(F)cc1)OCCN1CCN(Cc2ccccc2)CCC1=O do in these assays?
TbREL1 inh: -3

What do the screens show for `CN1CCCCC(NC(=O)c2ccc3ccccc3c2)C1=O` (stereo unspecified)?
TbREL1 inh: 0

Results for CCN(CC)S(=O)(=O)c1ccc(C(C)NCC(=O)Nc2ccccc2C(=O)NC2CC2)cc1 (stereo unspecified) ?
TbREL1 inh: 1

Results for COC(=O)C1=C(C)N(Cc2ccccc2C(F)(F)F)C(=NCc2ccc3c(c2)OCO3)NC1c1ccccc1 (stereo unspecified) ?
TbREL1 inh: 12*; TbREL1 confirm: 14*

What do the screens show for `COc1cccc(NC(=O)CSc2cccc[n+]2[O-])c1`?
TbREL1 inh: 2

Results for COc1ccc(CNC(=O)CN(C)Cc2ccc(SC)cc2)cc1 ?
TbREL1 inh: -1

What do the screens show for `Cn1c(N=Nc2ccc(N3CCOCC3)cc2)[n+](C)c2ccccc21`?
TbREL1 inh: 23*; TbREL1 confirm: 27*

What do the screens show for `CC(C)[C@@H]1C(=O)N[C@H](Cc2cn(S(=O)(=O)c3ccccc3)c3ccccc23)C(=O)N1C`?
TbREL1 inh: -1

What do the screens show for `O=C(Cc1ccccc1)Nc1nnc(-c2cccnc2)s1`?
TbREL1 inh: 0

How did COc1cc(NC(=O)C2CCCN(S(=O)(=O)c3ccc(Cl)s3)C2)cc(OC)c1 (stereo unspecified) do in these assays?
TbREL1 inh: 0

How did O=C(C1CCCN(S(=O)(=O)c2ccccc2F)C1)N1CCN(Cc2ccccc2)CC1 (stereo unspecified) do in these assays?
TbREL1 inh: -1

What do the screens show for `COC(=O)[C@]12C[C@H](CC(=O)NCCCCc3ccccc3)C(=O)N(Cc3cccc4ccccc34)C1=C[C@H](C(C)C)O[C@@H]2C1CC1`?
TbREL1 inh: -5

Results for COC(=O)C1=C(C)N(Cc2ccc(F)cc2)C(=S)NC1c1cccc(F)c1 (stereo unspecified) ?
TbREL1 inh: -6

How did O=C1CCC[C@H]2C[C@H](NCc3ccc(Cl)cc3)CC[C@]23CCCN13 do in these assays?
TbREL1 inh: 10

What do the screens show for `O=C1CC(N2CCOCC2)=NC(=O)N1c1ccc(Br)cc1`?
TbREL1 inh: 0

What do the screens show for `CC(O)CNc1ncnc2cc(-c3ccc(F)cc3)sc12` (stereo unspecified)?
TbREL1 inh: 7

Results for CCOc1cccc(=O)c2c(C)n(-c3ccc(C(=O)O)cc3)c(C)c12 ?
TbREL1 inh: 46*; TbREL1 confirm: 11*

What do the screens show for `C=C(C)CSc1nnc(-c2cc(-c3ccc(OC)cc3)n[nH]2)n1N`?
TbREL1 inh: 0

Results for O=C(CCc1ccccc1-c1ccccc1CCNC(=O)c1cccc(F)c1)NCc1ccccc1 ?
TbREL1 inh: 9

Results for O=C(Nc1cccc(C(F)(F)F)c1)O[C@@H]1CC[C@@]23CCCN2C(=O)CCC[C@H]3C1 ?
TbREL1 inh: -3

How did COc1ccc(/C=N\NC(=O)Cc2cccs2)c(OC)c1OC do in these assays?
TbREL1 inh: 0

Results for CC(=O)Nc1cc2c3ccccc3ccc2c2ccccc12 ?
TbREL1 inh: 32*; TbREL1 confirm: 5

How did CN(CCC#N)C(=O)COC(=O)c1ccc2[nH]c3c(c2c1)CCCC3 do in these assays?
TbREL1 inh: 1

How did COC(=O)C1=C(C)N(Cc2ccc(Cl)cc2)C(=S)NC1c1ccc(F)cc1 (stereo unspecified) do in these assays?
TbREL1 inh: -5

Results for Nn1c(SCC(=O)Nc2ccc(S(=O)(=O)Nc3nccs3)cc2)nnc1-c1ccco1 ?
TbREL1 inh: -1

Results for COC(=O)[C@]12C[C@H](CC(=O)NCCC(C)C)C(=O)N(Cc3cccc4ccccc34)C1=C[C@H](COCc1ccccc1)O[C@@H]2C ?
TbREL1 inh: -3

How did Cc1nc(N/N=C/c2cccc(F)c2)cc(N2CCOCC2)n1 do in these assays?
TbREL1 inh: 3

What do the screens show for `O=C1NC(=S)S/C1=C\c1ccc(SCc2ccccc2)o1`?
TbREL1 inh: 43*; TbREL1 confirm: 7

How did CCCCNC(=O)C[C@H]1C(=O)N(Cc2ccc(OC)cc2)C2=CCCCC[C@@]21C(=O)OC do in these assays?
TbREL1 inh: -5

Results for C#CCOCCOCCOCCNc1nc(N2CCOCC2)nc(N2CCN(C(=O)[C@H](CCCCN)n3cc(CCC(=O)O)nn3)CC2)n1 ?
TbREL1 inh: 1

How did CCn1c(SCC(=O)NN=Cc2c(C)nn(-c3ccccc3)c2C)nnc1-c1ccc(OC)c(OC)c1 do in these assays?
TbREL1 inh: 0

How did C=CCn1c(Cc2cccs2)nnc1SCC(=O)Nc1ccc(OCc2ccccc2)cc1 do in these assays?
TbREL1 inh: 3

Results for C[C@@H](N)C(=O)Nc1ccc(Cl)cc1C(=O)c1ccc[nH]1 ?
TbREL1 inh: -2

How did CC(C)C[C@H](NC1(C(=O)NC2CCCCC2)CCN(C(=O)OC(C)(C)C)CC1)C(=O)NCCc1c[nH]c2ccccc12 do in these assays?
TbREL1 inh: 1

How did CCC[C@H]1OC(=O)[C@@H]2CCCN2C(=O)[C@H]([C@H](C)Cc2ccccc2)NC(=O)[C@@H]2CCCN2C(=O)[C@@H]2CCCN2C(=O)[C@H](C(C)C)OC(=O)[C@@H]2CCCN2C(=O)[C@H](C(C)C)NC(=O)C1(C)C do in these assays?
TbREL1 inh: 10

How did O=C(N/N=C/c1ccc(OC(=O)c2ccccc2Cl)cc1)c1cc(O)cc(O)c1 do in these assays?
TbREL1 inh: 12*; TbREL1 confirm: 19*

Results for CCOc1ccccc1OCC(=O)Nc1ccc(Cl)cc1Cl ?
TbREL1 inh: -1

What do the screens show for `CCCCCn1nnnc1C1(C)CCCCC(=O)N1Cc1ccco1` (stereo unspecified)?
TbREL1 inh: -2
